Test results: PubChem BioAssay (NCATS)
Records with an inconclusive call do not appear. The source made the active and inactive calls. Calls come from the whole dose curve; as a rule, active = well fitted curve in the direction sought with a large enough effect; inconclusive = small, poorly fitted or top-dose-only effect, or another doubt; inactive = no such curve, though single readings can be large; an effect the other way counts as inactive or inconclusive.

What was measured:
PA-1 = assay: Primary qHTS to identify gynecologic anti-cancer compounds using libraries of approved drugs and bioactive compounds (AID 1345084); conditions: Gynecologic cancer cell panel viability, ATPlite luminescence, 48 h; series mostly up to 57.5 µM; note: nearly all actives have a fitted effect of over 55% in size
Procedure, shortened: (§1)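 Luminescence from the ATPlite ATP-monitoring reagent indicates viable cell number; lower signal means cytotoxicity. Cells received compound 16 h after seeding and were exposed for 48 h across five concentrations.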

SKOV3 = assay: as above; conditions: Gynecologic cancer cell panel viability, ATPlite luminescence, 48 h; series mostly up to 57.5 µM
Procedure, shortened: as §1

Tov-21-G = assay: as above; conditions: Gynecologic cancer cell panel viability, ATPlite luminescence, 48 h; series mostly up to 57.5 µM
Procedure, shortened: as §1

Tov112D = assay: as above; conditions: Gynecologic cancer cell panel viability, ATPlite luminescence, 48 h; series mostly up to 57.5 µM
Procedure, shortened: as §1

[1] = Drug repurposing screens with cells derived from glioblastoma tumor samples (AID 1345199); conditions: GBM patient neurospheres viability, ATP luminescence, 48 h; note: nearly all actives have a fitted effect of over 40% in size; note: potency is the fitted concentration of half-maximal effect
Procedure, shortened: (§2)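 Primary testing used CD133+ neurospheres from four GBM patients, seven concentrations, 48 h exposure and ATP-based viability; confirmation added three slower-growing patient lines.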

astro = assay: as above; conditions: viability, ATP luminescence, 48 h; series mostly up to 45.9 µM
Procedure, shortened: as §2

[2] = at 45.9 µM (top of the series), tumour line B
[3] = at 45.9 µM (top of the series), tumour line D
[4] = at 46 µM (top of the series), tumour line A
[5] = at 108 µM (top of the series), tumour line B
[6] = at 108 µM (top of the series), tumour line D
% is set by controls: 0 for no effect and ±100 for the full control effect.

CNC(=O)NC(O)C(Cl)(Cl)Cl (stereo not drawn)
inactive: Potency (PA-1) | Potency (SKOV3) | Potency (Tov-21-G) | Potency (Tov112D) | activity, negative = cell killing [1, 2] -2.48% | activity, negative = cell killing [1, 3] 7% | activity, negative = cell killing [1, 4] -5.01% | Potency (astro)

O=C(O)Cc1ccccc1
inactive: Potency (PA-1) | Potency (SKOV3) | Potency (Tov-21-G) | Potency (Tov112D) | activity, negative = cell killing [1, 2] -8.63% | activity, negative = cell killing [1, 3] -22.9% | activity, negative = cell killing [1, 4] -19.6% | Potency (astro)

C[C@]12CC[C@H](O)CC1=CC[C@@H]1[C@@H]2CC[C@]2(C)C(=O)CC[C@@H]12
active: Potency ([1]; tumour line A) 22.4 µM
inactive: Potency (PA-1) | Potency (SKOV3) | Potency (Tov-21-G) | Potency (Tov112D) | activity, negative = cell killing [1, 2] -4.02%

CCCCC1C(=O)NC(=O)N(C2CCCCC2)C1=O (stereo not drawn)
inactive: Potency (PA-1) | Potency (SKOV3) | Potency (Tov-21-G) | Potency (Tov112D) | activity, negative = cell killing [1, 2] 0.883% | activity, negative = cell killing [1, 3] 0.724% | activity, negative = cell killing [1, 4] -28.6% | Potency (astro)

Cc1cccc(Cc2cnc[nH]2)c1C
inactive: Potency (PA-1) | Potency (SKOV3) | Potency (Tov-21-G) | Potency (Tov112D) | activity, negative = cell killing [1, 2] -15.8% | activity, negative = cell killing [1, 3] -4.57% | Potency (astro)
active: Potency ([1]; tumour line A) 35.5 µM

CC(C)NCC(O)c1ccc(N)c(C#N)c1 (stereo not drawn)
inactive: Potency (PA-1) | Potency (SKOV3) | Potency (Tov-21-G) | Potency (Tov112D) | activity, negative = cell killing [1, 2] -10.3% | activity, negative = cell killing [1, 3] -5.78% | activity, negative = cell killing [1, 4] -34.1%

C[N+]1(CCC(C(N)=O)(c2ccccc2)c2ccccc2)CCCCC1
inactive: Potency (PA-1) | Potency (SKOV3) | Potency (Tov-21-G) | Potency (Tov112D) | activity, negative = cell killing [1, 2] -5.31% | activity, negative = cell killing [1, 3] -19.9%

CNC(C)Cc1ccc2c(c1)OCO2 (stereo not drawn)
inactive: Potency (PA-1) | Potency (SKOV3) | Potency (Tov-21-G) | Potency (Tov112D) | activity, negative = cell killing [1, 5] 0.451% | activity, negative = cell killing [1, 6] -9% | Potency (astro)
active: Potency ([1]; tumour line A) 50.1 µM

Cc1ncc2n1-c1ccc(Cl)cc1C(c1ccccc1F)=NC2
inactive: Potency (PA-1) | Potency (SKOV3) | Potency (Tov-21-G) | Potency (Tov112D) | activity, negative = cell killing [1, 2] -17.8% | activity, negative = cell killing [1, 3] -1.25%

CCc1cc(OC)c(C[C@H](C)N)cc1OC
inactive: Potency (PA-1) | Potency (SKOV3) | Potency (Tov-21-G) | Potency (Tov112D) | activity, negative = cell killing [1, 5] -24.5% | activity, negative = cell killing [1, 6] -14.6% | Potency (astro)
active: Potency ([1]; tumour line A) 31.6 µM
